Most compounds without a hit are left out; they make up all but 4.4% or so of the library.
D1 ag: Allosteric Agonists of the Human D1 Dopamine Receptor: qHTS; hit rate 1% among 360,000; D(1A) dopamine receptor (Homo sapiens), P21728; activation, % at 2 µM; HEK293 T-REx D1 cells, calcium flux, agonist mode; AID 504660, 2011; also: 0% is about no effect
Target sequence (P21728 whole entry, looked up): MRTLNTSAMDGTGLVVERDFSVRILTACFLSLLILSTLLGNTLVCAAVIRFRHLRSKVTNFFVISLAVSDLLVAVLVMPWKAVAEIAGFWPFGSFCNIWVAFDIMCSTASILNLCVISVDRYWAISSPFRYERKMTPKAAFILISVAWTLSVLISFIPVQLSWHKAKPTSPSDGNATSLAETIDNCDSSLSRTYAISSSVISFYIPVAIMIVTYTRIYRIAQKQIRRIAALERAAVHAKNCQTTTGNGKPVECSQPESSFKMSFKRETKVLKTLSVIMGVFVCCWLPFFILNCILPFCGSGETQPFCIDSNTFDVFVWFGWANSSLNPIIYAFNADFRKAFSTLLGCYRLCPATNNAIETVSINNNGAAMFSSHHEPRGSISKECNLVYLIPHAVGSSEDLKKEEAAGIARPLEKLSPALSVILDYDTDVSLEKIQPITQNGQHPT
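Inducible HEK293 T-REx D1 cells, force-coupled to calcium signalling, were plated at 4000 cells/well with tetracycline and held overnight at 30 C. After no-wash calcium dye loading, compound-evoked calcium rise over 180 s flagged agonists.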
D1 antag: Antagonist of Human D 1 Dopamine Receptor: qHTS; D(1A) dopamine receptor (Homo sapiens), P21728; HEK293 TREx D1 cells, calcium flux, dopamine EC80; hits give low values; activity change, negative = inhibition, % at 10 µM; hit rate 3.2% among 360,000; AID 504652, 2011; in the data active = activity change below about -30%; also: % is scaled to controls: 0 for no effect and ±100 for the full control effect
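Compound effects on dopamine-evoked calcium signalling were measured in tetracycline-induced HEK293 Trex D1 cells. Dopamine at EC80 followed a 180 s compound pre-read, and fluorescence was tracked kinetically for 180 s more.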
TRHR PAM: qHTS for Small Molecule Agonists and Allosteric Enhancers of Human TRH Receptor: Primary Screen for Enhancers; Thyrotropin-releasing hormone receptor (Homo sapiens), P34981; TRHR cells, fluo-8 calcium fluorescence, EC20 TRH enhancement; enhancement, % at 2 µM; hit rate 0.66% among 360,000; AID 493056, 2011; in the data active = enhancement above about 30%; also: 0% is about no effect
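TRHR-expressing cells loaded with fluo-8 calcium dye were read kinetically (ex 480/em 530) during compound addition, then stimulated with an EC20 of TRH (10 nM final). Enhancement of the Gq-mediated intracellular calcium response was scored.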
D1 potentiator: Potentiators of Human D1 Dopamine Receptor: qHTS; AID 504651, 2011; HEK293 TREx D1 cells, calcium flux, dopamine EC20 potentiation; D(1A) dopamine receptor (Homo sapiens), P21728; potentiation, % at 10 µM; hit rate 0.036% among 360,000; in the data active = potentiation above about 30%; also: 0% is about no effect
USP1 inh: Inhibitors of USP1/UAF1: Primary Screen; Ubiquitin carboxyl-terminal hydrolase 1 (Homo sapiens), O94782; Potency, µM (series often up to 57.1 µM), inactives show at the top dose activity change, negative = inhibition, most hits filed as inhibitors; recombinant USP1/UAF1, Ub-Rhodamine cleavage fluorescence; hit rate 0.23% among 390,000; AID 743255, 2014; active = well fitted inhibition curve with a large enough effect; inconclusive = small, poorly fitted or top-dose-only effect; inactive = no such curve, though single readings can be large or run the other way; also: potency is read from the fitted curve at half-maximal effect; % is scaled to controls: 0 for no effect and ±100 for the full control effect; nearly all actives have a fitted effect of over 60% in size
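USP1/UAF1 complex at 1 nM was preincubated with compound for 15 min at room temperature, then Ub-Rho substrate (150nM final) was added. Fluorescence (480/540 nm) was read kinetically, 6 reads every 60 seconds.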
TRHR agonist: qHTS for Small Molecule Agonists and Allosteric Enhancers of Human TRH Receptor: Primary Screen for Agonists; Thyrotropin-releasing hormone receptor (Homo sapiens), P34981; TRHR cells, calcium flux fluo-8, FDSS agonist mode; activation, % at 2 µM; hit rate 0.18% among 360,000; also: 0% is about no effect
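Read-out: compound-evoked intracellular calcium rise in TRHR cells, fluo-8 dye, kinetic FDSS fluorescence at 1 s/cycle following a 10-cycle baseline. Cells cultured overnight before dye loading (30 min–1.5 h, RT).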
The depositor's hits bear a star; ? = inconclusive; / = no result given; ! = repeats disagree. Rule as the data show it, unless noted: active = activation above about 30%; inactive = the rest.

SMILES	D1 ag	D1 antag	TRHR PAM	D1 potentiator	USP1 inh	TRHR agonist
CCOC(=O)C1=C(N)n2c(s/c(=C/c3ccco3)c2=O)=C(C(=O)OC)C1c1ccco1 (configuration not stated)	50*	-1	-4	2	-8%	3
CCCN(CCC)Cc1c(C(=O)N/N=C/c2cccs2)nnn1-c1nonc1N	3	-16	-5	-9	?	-1
COC(=O)c1ccc(CSc2nc3c([nH]c4ccccc43)c(=O)n2-c2cccc(Cl)c2)o1	1	0	0	2	-19%	0
O=C(NCc1ccc(Cl)cc1)C1(c2cccs2)CCOCC1	-4	/	-1	10	-23%	0
COc1cccc(CNCc2ccc(OC)cc2OC)c1	6	-15	1	-7	-24%	0
COc1ccc(C)cc1NC(=O)C1CCC(CNS(=O)(=O)c2ccc3c(c2)CCCC(=O)N3)CC1 (configuration not stated)	2	35	1	2	-18%	0
CCn1c(=O)c2c(nc3n2CCCN3c2cccc(C)c2)n(C)c1=O	1	-31*	1	2	-14%	-1
CC1CCC2(CC1)NC(=O)N(CC(=O)Nc1cccc(S(=O)(=O)N3CCCCC3)c1)C2=O (configuration not stated)	/	/	/	/	-9%	/
O=c1cc(O)sc2ccccc12	40*	-22	1	-8	-10%	5
CCCCOC(=O)c1cccc(NC(=O)c2cc3ccccc3o2)c1	30*	-4	0	-3	-22%	4
O=C(CSc1nccn1C1CCCC1)Nc1cccc(F)c1	1	-2	-1	-1	-13%	0
Cc1cc(N2CCN(c3ccc(C(F)(F)F)cc3[N+](=O)[O-])CC2)c2ccccc2n1	1	19	35*	1	-25%	0
Cc1[nH]c2ccc(F)cc2c1CCN(Cc1cccnc1)C(=S)Nc1ccc(F)cc1	21	-37*	-1	-12	-20%	0
COc1ccc(S(=O)(=O)N2CCCCCC2)cc1NC(=O)CN1C(=O)NC(C)(c2ccccc2)C1=O (configuration not stated)	1	-31*	24	-5	-25%	0
CCCSCCCNC(=O)c1cc2n(n1)CCCN(Cc1ccc(C)cc1)C2=O	56*	-8	4	0	-5%	-1
COc1ccccc1C(=O)NNC(=O)c1ccccc1Br	0	4	1	-6	-5%	0
CCOc1ccc(-c2nonc2NC(=O)c2ccc(C)cc2)cc1OCC	2	10	1	0	-10%	-1
Cc1cccc(-c2nn(-c3ccccc3)cc2C(=O)N(C)CC(=O)Nc2ccc(N3CCOCC3)cc2)c1	-1	-71*	0	-3	-14%	0
CC(C)(C#CC(O)(c1ccccc1)c1ccccc1)N1CCCC1	7	-71*	3	-4	-5%	2
CCc1ccc(C(=O)c2cn(CC(=O)Nc3cccc(OC)c3)c3ccc(OC)cc3c2=O)cc1	7	16	7	1	?	2
CCCCN(CC)CCCNC(=O)c1ccc2c(c1)N(Cc1ccc(C)cc1)C(=O)c1ccccc1S2	51*	-33*	0	0	?	2
COc1cc(NC(=O)Cn2nc(C(F)(F)F)c(Br)c2C)cc([N+](=O)[O-])c1	22	-34*	-4	-2	-3%	0
CC1CCN(c2ccc3c(c2)S(=O)(=O)c2cccc(C(=O)NCc4cccc(F)c4)c2C3=O)CC1	188*	13	-1	-4	?	53*
CCN(CC)C(=O)c1c(-c2ccccc2)c(-c2ccccc2)nn(CC)c1=O	-1	3	1	0	-1%	0
COc1cccc(N2C(=O)CSC23C(=O)N(CC(=O)NCc2ccc(C)cc2)c2ccccc23)c1 (configuration not stated)	0	8	-6	-4	-25%	0
SMILES	D1 ag	D1 antag	TRHR PAM	D1 potentiator	USP1 inh	TRHR agonist
O=C(NCCCc1ccccc1)C1CCC(=O)N(Cc2ccc(Cl)cc2)C1 (configuration not stated)	6	-41*	-8	-3	-20%	0
CCOC(=O)c1ccccc1Nc1cc(C)nc2nc(-c3ccco3)nn12	74*	-32*	4	2	?	-1
COc1ccccc1-c1cc2nc(C)c(CCC(=O)NCCc3cccc(C)c3)c(C)n2n1	8	0	-12	-6	-26%	0
Cc1onc(-c2ccccc2)c1C(=O)N1CCCCCC1	2	14	12	7	-16%	-1
CCOc1ccc(NC(=O)c2cn(-c3ccc(OCC)cc3)c(=O)c3cc(OC)c(OC)cc23)cc1	4	-3	-1	-18	-9%	1
Cc1c(Cl)cccc1-n1ncc(C(=O)Nc2ccc3c(c2)OCCO3)c1C1CCN(C(=O)OC(C)(C)C)CC1	3	-13	-4	-2	-23%	1
Cc1c(CC(Cl)(Cl)Cl)c2c(n1O)CC(C)(C)CC2=O	26	-46*	-5	-3	-15%	1
Cc1ccc(OCCCCNC2CCCCC2)c(C)c1	57*	-19	-2	-5	-13%	-5
O=C(NC1CCN(C(=S)NCCc2ccccc2)CC1)C1CCCCC1	7	-34*	-4	-10	-19%	-1
Cc1cc(C(=O)NC2CCCc3c2cnn3-c2ccc(C)c(C)c2)nc(C)n1 (configuration not stated)	7	-14	-5	-8	-24%	-2
Cc1ccc(N(CC(=O)Nc2ccc(Br)cc2)S(=O)(=O)c2cccs2)cc1	5	-5	2	2	?	1
CCCCCCOC(=O)c1ccc(NC(=O)c2cc(OC)c(OC)c(OC)c2Br)cc1	46*	/	23	1	-24%	-1
CC(C)COc1ccc(C(=O)NCC2OCCc3ccccc32)cc1 (configuration not stated)	2	-31*	-5	-1	-28%	1
Cc1ccc(NC(=S)NC2CCN(Cc3ccccc3)CC2)cc1C	21	-82*	16	-12	-18%	1
O=c1oc(-c2ccco2)nc2c1cnn2-c1ccccc1	-1	-19	3	4	-6%	0
CCOC(=O)c1c(CN(C)C)n(C)c2c(O)c(N=NC(N)=O)c3ccc(Br)cc3c12	3	0	9	0	35µM*	0

Compound activity deposited in PubChem BioAssay by National Center for Advancing Translational Sciences (NCATS).
